Cycloheximide cs: affects cycloheximide protein synthesis inhibition readout, counter-screen; 300,000 tested, 12% active; max response, %; cell reporter, cycloheximide protein synthesis inhibition counterscreen; AID 2314; in the data active = max response mostly above about 13%, no sharp cut-off; inactive = mostly below about 14%; note: read at 38.3 µM for the half of the compounds with a filed dose
Shiga toxin inh: blocks Shiga toxin action in Vero cells; inhibition, % at 38.7 µM; Vero cells, Shiga toxin protein synthesis inhibition reporter; 290,000 tested, 9.2% active; in the data active = inhibition mostly above about 28%, no sharp cut-off; inactive = mostly below about 43%
SARS PLP yeast: inhibitors of SARS-CoV papain-like protease in yeast | 330,000 tested, 0.19% active | AID 485353 | S. cerevisiae expressing SARS-CoV PLpro, growth rescue | Potency, µM (highest dose often 32.9 µM), hits mostly activators; note: nearly all actives have a fitted effect of over 55% in size
Tb PYK inh: blocks Trypanosoma brucei pyruvate kinase | Q57TT1 | TbPYK enzyme, Kinase-Glo Plus ATP luminescence, 45 min | Potency, µM (series often up to 76.8 µM), hits mostly inhibitors | 410,000 tested, 0.12% active; active = well fitted curve in the direction sought with a large enough effect; inconclusive = small, poorly fitted or top-dose-only effect, or another doubt; inactive = no such curve, though single readings can be large; an effect the other way counts as inactive or inconclusive; note: nearly all actives have a fitted effect of over 50% in size
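Screened from lowest to highest concentration, compounds were pinned into TbPYK/substrate mixtures, and ADP (130 uM final) was added. Plates sat at room temperature for 45 min prior to Kinase-Glo Plus detection by luminescence.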
NS1 function inh: inhibitors of influenza NS1 protein function | Potency, µM (titrated, usually from 46.1 µM) | 270,000 tested, 0.4% active; note: actives are rising curves; nearly all actives have a fitted effect of over 50% in size
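Read-out: OD600 growth recovery of NS1-expressing budding yeast. Cells grown overnight at 30C in -URA glucose medium, washed, resuspended and diluted 1:100 in 2% galactose assay medium, pH 6.0. Same strain lacking NS1 served as positive control.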
LmPK inh: LmPK (Leishmania mexicana) enzyme inhibition | Potency, µM (highest dose often 57.5 µM), usual class: inhibitors | 290,000 tested, 0.37% active | Q27686 | purified LmPK, Kinase-Glo ATP luminescence, 1 h | AID 1721; active = well fitted curve in the direction sought with a large enough effect; inconclusive = small, poorly fitted or top-dose-only effect, or another doubt; inactive = no such curve, though single readings can be large; an effect the other way counts as inactive or inconclusive
Target sequence (Q27686 whole entry, looked up): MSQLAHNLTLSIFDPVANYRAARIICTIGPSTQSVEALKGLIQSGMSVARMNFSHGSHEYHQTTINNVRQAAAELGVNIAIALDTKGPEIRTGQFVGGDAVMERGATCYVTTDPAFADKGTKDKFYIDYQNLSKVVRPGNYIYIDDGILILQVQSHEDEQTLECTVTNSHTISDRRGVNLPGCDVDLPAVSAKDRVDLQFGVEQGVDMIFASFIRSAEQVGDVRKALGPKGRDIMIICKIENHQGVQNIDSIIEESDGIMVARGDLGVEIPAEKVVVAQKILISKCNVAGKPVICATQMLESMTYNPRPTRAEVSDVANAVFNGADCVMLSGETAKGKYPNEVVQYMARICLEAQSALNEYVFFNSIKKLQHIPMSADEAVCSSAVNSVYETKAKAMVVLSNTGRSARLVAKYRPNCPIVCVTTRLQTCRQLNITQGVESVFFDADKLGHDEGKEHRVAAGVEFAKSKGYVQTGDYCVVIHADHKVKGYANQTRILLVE
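Kinase-Glo luminescence read after 1 h RT reaction of 0.1 nM LmPK with 0.5 mM PEP and 0.1 mM ADP. Activity scaled between uninhibited and enzyme-free controls.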
Hits are given with their value; – = inactive; ? = inconclusive; · = not tested or not shown; + = active, no number. The entries come from a sample that favours hits as a whole. Unless noted, calls come from the whole dose curve.

SMILES | Cycloheximide cs | Shiga toxin inh | SARS PLP yeast | Tb PYK inh | NS1 function inh | LmPK inh
COc1ccc2cc3cc(C(=O)N4CCN(c5ccccn5)CC4)oc3nc2c1 | – | – | – | – | – | –
CCCc1cc(C(=O)NNC(=S)Nc2cccc(C)c2)cs1 | 31.0 | 40.3 | – | – | – | –
O=C(CCN1C(=O)c2ccccc2C1=O)Nc1ccc(-c2nc3ccccc3o2)cc1 | 18 | 83 | – | – | – | –
CC#CCCCC(=O)Nc1ccccc1C(=O)O | 28 | 83 | – | – | – | –
CCc1ccccc1NC(=O)Cn1nnc(C(=O)Nc2ccc(OC)c(OC)c2)c1N | · | · | · | – | · | ·
COc1cc(C)ccc1OCCOc1ccccc1Cl | 31.3 | 60.8 | – | – | – | –
Oc1ccc(Cl)cc1-c1cc(-c2ccccc2)n[nH]1 | 18 | – | – | – | – | –
CC(=O)NCC(=O)OCC(=O)c1ccc2ccccc2c1 | – | – | – | – | – | –
CCOC(=O)c1ccc2c(c1)N(CC#N)C(=O)C(C)(C)O2 | 17 | – | – | – | – | –
O=C(/C=C/c1cccs1)N1CCCC1 | 15.8 | 46.3 | – | – | – | –
CC(=O)c1c(C)oc2ccc(N(C(=O)Oc3ccccc3)S(=O)(=O)c3ccccc3)cc12 | · | · | · | – | · | ·
Cc1nn(-c2ccccc2)c(/N=C/c2ccc(O)cc2)c1-c1ccccc1 | 27 | – | – | – | – | –
CCOC(=O)c1sc(=S)n(-c2ccc(Cl)cc2)c1C | – | – | – | – | – | –
CC(C)OC(=O)CN1C(=O)C(C)(C)Oc2ccc(C(=O)NC(C)(C)C)cc21 | – | – | – | – | ? | –
OC1CCCN(C(=S)Nc2ccc(SC(F)F)cc2)C1 (centres undefined) | 26.6 | 34.3 | – | – | – | –
COc1ccc(NC(=O)Cn2nnc(C(=O)NCc3cccs3)c2N)cc1 | – | – | – | – | – | –
COc1ccc(N=C2NN=C(c3c(C)[nH]c4ccccc34)CS2)cc1 | – | – | – | ? | ? | –
CCCNC(=O)c1ccc2c(=O)c(O)c(-c3cccc(Br)c3)[nH]c2c1 | – | – | ? | – | – | –
CCCCOC(=O)c1ccc(NC(=O)CSc2nc3c(c(=O)[nH]2)CCCC3)cc1 | · | · | · | – | · | ·
COc1ccccc1NS(=O)(=O)c1cc(NC(=O)/C=C/c2cccs2)ccc1N1CCOCC1 | – | – | – | – | 14µM | –
COC(=O)c1ccc(NC(=O)C2C3C=CC(O3)C2C(=O)O)cc1 (centres undefined) | 19.6 | 29.7 | – | – | – | –
Cc1cc(C)n2nc(/C(C#N)=C/c3ccccn3)c(C#N)c2n1 | 25 | – | – | – | · | –
CC(=O)c1ccc(NC(=O)CCCSc2nc(-c3ccco3)cc(C(F)(F)F)n2)cc1 | · | · | · | – | · | ·
Cn1c(CN2CCCCC2)nc2cc(NC(=O)c3ccccc3)ccc21 | 36 | 51 | – | – | – | –
COc1ccc(-n2nc([N+](=O)[O-])c(=NCc3ccco3)n2O)cc1 | 30 | 80 | – | – | · | –
SMILES | Cycloheximide cs | Shiga toxin inh | SARS PLP yeast | Tb PYK inh | NS1 function inh | LmPK inh
Cc1cc(C)c(NC(=O)Cn2c(=O)oc3cc(S(=O)(=O)N4CCCCCC4)ccc32)c(C)c1 | · | · | · | – | · | ·
CCOc1ccccc1N1Cc2cc(C)c(C)cc2C1 | – | – | – | – | – | –
COc1cc(CCC(=O)Nc2ccc(C)c(S(=O)(=O)N3CCCCCC3)c2)cc(OC)c1OC | · | · | – | – | · | ·
O=C(NCC1CC1)c1ccc(Nc2nc3ccc(Br)cc3[nH]2)cc1 | – | – | – | ? | – | –
Cc1ccc(-c2nc(NC(=O)CSc3cc(C)c4ccccc4n3)ns2)cc1 | – | – | – | – | – | –
COC(=O)c1c(NC(=O)C2C3CCC(C3)C2C(=O)O)sc2c1CCCCC2 (centres undefined) | – | 51.2 | – | – | – | –
O=C(Nc1ccc(N2CCOCC2)cc1)c1cc2c(s1)CCCC2 | 17 | – | – | – | – | –
Cc1nc2ccc(C(=O)N/N=C/c3ccccc3O)cc2[nH]1 | 43.9 | 84.2 | – | – | – | –
S=C(Nc1ccc(Cl)cc1Cl)N1CCOCC1 | – | – | – | – | – | –
COc1ccc(C)cc1NC(=O)c1cnc2scc(C)n2c1=O | – | – | – | – | – | –
Cc1cc(NCCN2CCOCC2)n2nc(C)c(-c3ccc(Cl)cc3)c2n1 | – | – | – | – | – | –
CCSc1ccccc1C(=O)Nc1cccc(OC)c1 | 15 | – | – | – | – | –
Cc1nc2sc(C(=O)c3ccccc3)c(N)c2c(C)c1C | 24 | – | – | – | · | –
C[C@H](NC(=O)c1ccco1)C(=O)Nc1nc(-c2ccccn2)cs1 | · | · | · | – | · | ·
O=C(COC(=O)C1CC2C=CC1C2)Nc1c(Br)cc([N+](=O)[O-])cc1Br (centres undefined) | · | · | – | – | · | ·
Cc1cc(NC(=S)Nc2ccc(C)c(Cl)c2)n[nH]1 | 67.8 | 133.3 | – | – | – | –
O=C(NCCc1ccccc1)c1cc(S(=O)(=O)N2CCOCC2)ccc1F | 18.9 | – | – | – | – | –
CC(NC(=O)c1cc(-c2ccncc2)nc2ccc(Cl)cc12)C1CCCO1 (centres undefined) | 13 | 38 | – | – | – | –
O=C(NC(C(=O)c1ccccc1)N1CCCCC1)c1ccccc1 (centres undefined) | 33 | 72 | – | – | – | –
NC(=O)c1ccc(NC(=O)COC(=O)CCC2CCCC2)cc1 | · | · | · | – | · | ·
Cc1noc(C)c1C(=O)N1CCC1(C)C(=O)NS(=O)(=O)Cc1cccc(Cl)c1 (centres undefined) | · | · | · | – | · | ·
CC(C)c1ccc(NC(=S)N2CCN(Cc3ccccc3)CC2)cc1 | 12 | – | – | – | · | –
Cc1cccc(OCc2nc(-c3cccnc3)no2)c1 | 15.3 | + | – | – | – | –
CCOc1cccc(C2C(C(=O)c3ccco3)=C(O)C(=O)N2Cc2ccncc2)c1 (centres undefined) | 16.9 | – | – | – | – | –
CCCN1CCC(=O)N([C@H](CSc2ccc(Br)cc2)c2ccccc2)CC1 | 34.8 | – | – | – | – | –
SMILES | Cycloheximide cs | Shiga toxin inh | SARS PLP yeast | Tb PYK inh | NS1 function inh | LmPK inh
COc1cc(OC)cc(-c2nc(-c3ccc(Br)cc3)no2)c1 | – | – | – | – | – | –
Cc1n[nH]c(=O)n(N=Cc2c[nH]c3ccccc23)c1=O | · | · | · | – | · | ·
CC1CCCC(NC(=O)COC(=O)[C@@H](NC(=O)c2ccccc2Cl)C(C)C)C1C (some centres undefined) | · | · | – | – | · | ·
c1ccc2c(C(c3nnnn3-c3ccc4c(c3)OCCO4)N3CCCCC3)ccnc2c1 (centres undefined) | · | · | · | – | · | ·
COc1ccc(CCN(C)C(=O)C2CCCN(C3CCN(Cc4ccccc4)CC3)C2)cc1OC (centres undefined) | – | – | – | – | – | –
Cc1ccc(NC(=O)C(OC(=O)c2ccccc2Cl)c2ccccc2)cc1Cl (centres undefined) | – | – | – | – | – | –
O=C(Nc1ccc2oc(-c3cccnc3)nc2c1)c1ccc(Br)o1 | – | – | – | – | – | –
O=C(COC(=O)c1cccs1)NCCC1=CCCCC1 | 14 | – | – | – | – | –
O=C1NC(=O)C2(CCCCC2)N1 | · | · | · | – | · | ·
CN(CC1CCCN(CCc2cccc(C(F)(F)F)c2)C1)C(=O)c1cc2ccccc2o1 (centres undefined) | – | – | – | – | – | –
CCN(CC)CCCN(Cc1cc2cc3c(cc2[nH]c1=O)OCCO3)C(=O)Nc1ccc(F)cc1 | 14.0 | 78.4 | – | – | – | –
COC(=O)c1ccc(NC(=O)c2ccc3nc(C)sc3c2)cc1 | 77 | · | – | – | – | –
